# Laboratory results reported in ChEMBL document CHEMBL1961873, “Compounds: GSK PKIS; Assays: Nanosyn kinase panel” (2012).
# How the values were obtained:
# [1] = target: Sphingosine kinase 1 (Homo sapiens) (UniProt Q9NYA1); conditions: at 1 µM;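 further: mean SPHK1 inhibition value reported from the GSK PKIS kinase panel screen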
# [2] = target: T1, Sphingosine kinase 2 (Homo sapiens) (UniProt Q9NRA0); conditions: at 0.1 µM
# T1 sequence (whole entry): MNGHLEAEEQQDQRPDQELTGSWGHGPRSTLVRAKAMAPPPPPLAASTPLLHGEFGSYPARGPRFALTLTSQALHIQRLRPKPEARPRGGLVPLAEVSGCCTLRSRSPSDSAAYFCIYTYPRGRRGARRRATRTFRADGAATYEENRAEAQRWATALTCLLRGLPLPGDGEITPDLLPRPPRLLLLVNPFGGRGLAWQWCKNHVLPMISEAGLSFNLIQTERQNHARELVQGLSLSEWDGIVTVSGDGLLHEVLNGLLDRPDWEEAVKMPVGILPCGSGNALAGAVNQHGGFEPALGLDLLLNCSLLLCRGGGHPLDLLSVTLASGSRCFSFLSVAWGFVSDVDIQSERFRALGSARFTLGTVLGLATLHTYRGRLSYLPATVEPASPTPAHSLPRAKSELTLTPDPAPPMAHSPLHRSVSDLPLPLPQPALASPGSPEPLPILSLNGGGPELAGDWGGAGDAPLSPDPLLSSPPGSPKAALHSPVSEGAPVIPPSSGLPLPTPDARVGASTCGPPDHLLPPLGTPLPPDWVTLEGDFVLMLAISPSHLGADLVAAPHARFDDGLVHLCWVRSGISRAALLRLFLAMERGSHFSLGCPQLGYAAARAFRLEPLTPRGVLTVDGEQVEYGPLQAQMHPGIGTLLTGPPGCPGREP
# [3] = target: T1, Sphingosine kinase 2 (Homo sapiens); conditions: at 1 µM
# [4] = target: Casein kinase II subunit alpha (Homo sapiens) (UniProt P68400); conditions: at 0.1 µM
# [5] = target: Casein kinase II subunit alpha (Homo sapiens) (UniProt P68400); conditions: at 1 µM
# [6] = target: T2, Inhibitor of nuclear factor kappa-B kinase subunit alpha (Homo sapiens) (UniProt O15111); conditions: at 0.1 µM
# T2 sequence (whole entry): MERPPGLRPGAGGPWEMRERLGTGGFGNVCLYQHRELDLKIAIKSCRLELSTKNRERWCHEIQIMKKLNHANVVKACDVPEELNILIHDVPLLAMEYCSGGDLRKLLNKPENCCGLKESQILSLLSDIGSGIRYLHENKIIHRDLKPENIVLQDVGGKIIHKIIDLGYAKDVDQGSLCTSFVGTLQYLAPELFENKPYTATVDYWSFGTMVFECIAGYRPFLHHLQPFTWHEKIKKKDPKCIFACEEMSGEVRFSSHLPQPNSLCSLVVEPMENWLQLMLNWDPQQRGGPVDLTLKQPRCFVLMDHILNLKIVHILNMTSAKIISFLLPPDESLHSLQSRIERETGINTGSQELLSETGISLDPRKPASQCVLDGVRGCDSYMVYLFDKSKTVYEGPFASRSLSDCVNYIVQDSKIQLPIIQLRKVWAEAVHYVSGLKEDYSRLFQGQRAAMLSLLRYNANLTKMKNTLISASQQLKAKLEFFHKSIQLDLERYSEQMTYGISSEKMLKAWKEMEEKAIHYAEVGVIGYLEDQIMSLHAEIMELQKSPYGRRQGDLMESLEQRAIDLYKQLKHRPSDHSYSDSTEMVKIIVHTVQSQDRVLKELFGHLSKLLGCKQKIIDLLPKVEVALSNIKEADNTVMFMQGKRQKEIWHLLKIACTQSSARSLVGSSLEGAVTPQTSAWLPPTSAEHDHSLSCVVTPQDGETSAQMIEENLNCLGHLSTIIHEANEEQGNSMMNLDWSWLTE
# [7] = target: T2, Inhibitor of nuclear factor kappa-B kinase subunit alpha (Homo sapiens); conditions: at 1 µM
# [8] = target: T3, Inhibitor of nuclear factor kappa-B kinase subunit beta (Homo sapiens) (UniProt O14920); conditions: at 0.1 µM
# T3 sequence (whole entry): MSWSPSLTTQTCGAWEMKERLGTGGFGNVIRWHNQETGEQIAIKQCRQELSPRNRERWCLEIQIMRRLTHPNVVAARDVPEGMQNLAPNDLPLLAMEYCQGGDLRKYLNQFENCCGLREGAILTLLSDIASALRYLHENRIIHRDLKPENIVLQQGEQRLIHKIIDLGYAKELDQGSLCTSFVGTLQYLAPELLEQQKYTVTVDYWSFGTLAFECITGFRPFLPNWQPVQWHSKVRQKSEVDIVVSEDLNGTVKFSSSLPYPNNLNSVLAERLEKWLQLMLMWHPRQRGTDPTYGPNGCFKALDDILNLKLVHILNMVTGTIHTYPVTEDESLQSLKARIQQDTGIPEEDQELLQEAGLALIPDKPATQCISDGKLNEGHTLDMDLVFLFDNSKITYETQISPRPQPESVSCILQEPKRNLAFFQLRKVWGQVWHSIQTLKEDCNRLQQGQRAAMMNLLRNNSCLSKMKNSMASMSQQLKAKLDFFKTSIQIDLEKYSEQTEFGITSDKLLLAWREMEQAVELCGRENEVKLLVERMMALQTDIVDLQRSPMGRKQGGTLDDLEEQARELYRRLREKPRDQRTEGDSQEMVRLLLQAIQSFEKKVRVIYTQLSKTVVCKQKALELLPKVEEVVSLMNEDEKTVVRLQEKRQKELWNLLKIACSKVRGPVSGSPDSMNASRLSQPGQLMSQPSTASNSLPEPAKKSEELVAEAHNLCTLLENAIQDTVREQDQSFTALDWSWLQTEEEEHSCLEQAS
# [9] = target: T3, Inhibitor of nuclear factor kappa-B kinase subunit beta (Homo sapiens); conditions: at 1 µM
# [10] = target: T4, Inhibitor of nuclear factor kappa-B kinase subunit epsilon (Homo sapiens) (UniProt Q14164); conditions: at 0.1 µM
# T4 sequence (whole entry): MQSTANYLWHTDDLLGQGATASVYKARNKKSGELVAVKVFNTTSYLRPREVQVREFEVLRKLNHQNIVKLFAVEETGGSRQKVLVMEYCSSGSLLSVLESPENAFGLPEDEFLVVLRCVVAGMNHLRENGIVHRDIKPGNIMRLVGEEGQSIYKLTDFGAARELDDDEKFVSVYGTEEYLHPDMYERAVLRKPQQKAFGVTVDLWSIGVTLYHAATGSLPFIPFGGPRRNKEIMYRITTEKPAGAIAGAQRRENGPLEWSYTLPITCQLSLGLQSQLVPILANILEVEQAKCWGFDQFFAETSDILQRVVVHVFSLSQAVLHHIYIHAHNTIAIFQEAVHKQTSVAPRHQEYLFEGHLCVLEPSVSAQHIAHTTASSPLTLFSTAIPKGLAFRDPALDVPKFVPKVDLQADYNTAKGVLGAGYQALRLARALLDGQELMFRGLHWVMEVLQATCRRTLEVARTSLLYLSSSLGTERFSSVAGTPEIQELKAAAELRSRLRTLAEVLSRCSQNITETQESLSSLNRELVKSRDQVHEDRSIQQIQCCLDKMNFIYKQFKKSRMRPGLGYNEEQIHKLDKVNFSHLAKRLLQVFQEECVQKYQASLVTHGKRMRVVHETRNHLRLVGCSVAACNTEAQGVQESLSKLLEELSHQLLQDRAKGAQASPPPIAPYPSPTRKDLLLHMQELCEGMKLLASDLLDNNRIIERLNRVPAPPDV
# [11] = target: T4, Inhibitor of nuclear factor kappa-B kinase subunit epsilon (Homo sapiens); conditions: at 1 µM
# [12] = target: T5, Serine/threonine-protein kinase Nek1 (Homo sapiens) (UniProt Q96PY6); conditions: at 0.1 µM
# T5 sequence (whole entry): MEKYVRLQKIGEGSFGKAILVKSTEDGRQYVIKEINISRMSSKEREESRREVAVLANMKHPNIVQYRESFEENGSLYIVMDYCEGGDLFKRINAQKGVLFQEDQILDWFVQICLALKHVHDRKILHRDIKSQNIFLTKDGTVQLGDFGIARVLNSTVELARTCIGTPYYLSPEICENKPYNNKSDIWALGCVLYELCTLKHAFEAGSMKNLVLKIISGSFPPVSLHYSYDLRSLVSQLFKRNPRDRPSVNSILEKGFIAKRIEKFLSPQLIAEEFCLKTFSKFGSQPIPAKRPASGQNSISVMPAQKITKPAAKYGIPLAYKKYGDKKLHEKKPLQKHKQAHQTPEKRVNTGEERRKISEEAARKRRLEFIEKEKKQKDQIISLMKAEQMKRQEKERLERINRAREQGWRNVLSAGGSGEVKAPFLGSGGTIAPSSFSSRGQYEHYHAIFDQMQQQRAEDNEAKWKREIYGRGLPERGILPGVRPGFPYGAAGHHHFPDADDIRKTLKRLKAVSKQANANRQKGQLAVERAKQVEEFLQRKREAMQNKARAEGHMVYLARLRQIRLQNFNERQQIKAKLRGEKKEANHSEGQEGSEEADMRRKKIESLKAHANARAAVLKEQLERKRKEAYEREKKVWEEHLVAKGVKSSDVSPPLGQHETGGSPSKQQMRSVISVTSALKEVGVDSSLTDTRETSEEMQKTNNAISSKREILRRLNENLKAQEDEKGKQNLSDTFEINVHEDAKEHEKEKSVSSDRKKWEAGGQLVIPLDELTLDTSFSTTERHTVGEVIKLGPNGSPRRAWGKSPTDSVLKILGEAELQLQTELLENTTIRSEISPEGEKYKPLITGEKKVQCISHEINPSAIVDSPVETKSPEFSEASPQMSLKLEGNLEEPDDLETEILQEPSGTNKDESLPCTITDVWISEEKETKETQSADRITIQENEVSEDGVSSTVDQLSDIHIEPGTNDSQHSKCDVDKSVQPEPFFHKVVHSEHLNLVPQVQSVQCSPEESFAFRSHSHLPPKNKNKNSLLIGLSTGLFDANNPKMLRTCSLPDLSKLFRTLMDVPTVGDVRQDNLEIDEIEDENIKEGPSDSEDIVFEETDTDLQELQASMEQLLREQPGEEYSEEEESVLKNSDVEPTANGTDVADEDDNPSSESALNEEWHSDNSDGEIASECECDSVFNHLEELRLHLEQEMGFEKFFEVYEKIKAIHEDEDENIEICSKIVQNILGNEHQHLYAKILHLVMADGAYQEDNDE
# [13] = target: T5, Serine/threonine-protein kinase Nek1 (Homo sapiens); conditions: at 1 µM
# [14] = target: T6, Serine/threonine-protein kinase Nek2 (Homo sapiens) (UniProt P51955); conditions: at 0.1 µM
# T6 sequence (whole entry): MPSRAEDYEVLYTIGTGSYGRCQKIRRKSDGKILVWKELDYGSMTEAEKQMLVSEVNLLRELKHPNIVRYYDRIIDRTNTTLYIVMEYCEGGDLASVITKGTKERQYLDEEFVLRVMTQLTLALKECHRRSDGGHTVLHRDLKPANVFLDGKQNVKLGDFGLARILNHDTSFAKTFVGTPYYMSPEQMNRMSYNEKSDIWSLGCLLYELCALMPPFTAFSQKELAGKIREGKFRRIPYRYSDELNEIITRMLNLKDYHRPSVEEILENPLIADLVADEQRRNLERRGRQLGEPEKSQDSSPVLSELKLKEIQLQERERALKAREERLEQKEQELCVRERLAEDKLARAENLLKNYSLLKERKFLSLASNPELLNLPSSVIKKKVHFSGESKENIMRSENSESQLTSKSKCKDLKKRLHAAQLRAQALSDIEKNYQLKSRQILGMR
# [15] = target: T6, Serine/threonine-protein kinase Nek2 (Homo sapiens); conditions: at 1 µM
# [16] = target: Serine/threonine-protein kinase Nek6 (Homo sapiens) (UniProt Q9HC98); conditions: at 0.1 µM
# [17] = target: Serine/threonine-protein kinase Nek6 (Homo sapiens) (UniProt Q9HC98); conditions: at 1 µM
# [18] = target: Serine/threonine-protein kinase Nek7 (Homo sapiens) (UniProt Q8TDX7); conditions: at 0.1 µM
# [19] = target: Serine/threonine-protein kinase Nek7 (Homo sapiens) (UniProt Q8TDX7); conditions: at 1 µM
# [20] = target: T7, Serine/threonine-protein kinase Nek9 (Homo sapiens) (UniProt Q8TD19); conditions: at 0.1 µM;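 further: reported value is the mean percent inhibition of NEK9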
# T7 sequence (whole entry): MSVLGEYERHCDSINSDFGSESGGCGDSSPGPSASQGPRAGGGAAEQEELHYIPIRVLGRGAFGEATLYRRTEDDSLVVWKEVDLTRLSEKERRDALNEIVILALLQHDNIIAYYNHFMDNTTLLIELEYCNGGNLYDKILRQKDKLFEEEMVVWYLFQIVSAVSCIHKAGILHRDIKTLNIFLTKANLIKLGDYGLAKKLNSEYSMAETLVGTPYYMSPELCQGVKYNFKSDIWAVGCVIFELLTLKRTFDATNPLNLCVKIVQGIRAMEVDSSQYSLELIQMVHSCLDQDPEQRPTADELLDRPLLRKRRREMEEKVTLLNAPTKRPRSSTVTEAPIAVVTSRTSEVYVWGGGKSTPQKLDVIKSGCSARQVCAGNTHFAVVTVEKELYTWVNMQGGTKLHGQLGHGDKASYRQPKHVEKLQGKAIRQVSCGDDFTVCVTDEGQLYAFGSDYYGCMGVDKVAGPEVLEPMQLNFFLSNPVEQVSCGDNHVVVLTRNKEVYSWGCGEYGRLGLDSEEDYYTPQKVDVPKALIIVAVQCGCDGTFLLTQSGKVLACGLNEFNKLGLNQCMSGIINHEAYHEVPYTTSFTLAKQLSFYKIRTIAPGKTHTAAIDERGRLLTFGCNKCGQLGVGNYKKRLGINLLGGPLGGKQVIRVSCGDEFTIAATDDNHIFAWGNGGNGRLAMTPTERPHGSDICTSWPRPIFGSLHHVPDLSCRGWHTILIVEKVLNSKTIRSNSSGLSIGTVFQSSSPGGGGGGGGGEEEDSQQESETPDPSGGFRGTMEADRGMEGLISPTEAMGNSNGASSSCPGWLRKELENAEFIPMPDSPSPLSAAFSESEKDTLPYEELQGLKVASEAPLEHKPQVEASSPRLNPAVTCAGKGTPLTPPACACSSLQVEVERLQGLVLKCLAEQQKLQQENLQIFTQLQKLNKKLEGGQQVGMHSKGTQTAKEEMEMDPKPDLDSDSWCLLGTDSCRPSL
# Chain of Serine/threonine-protein kinase Nek6 (Homo sapiens) (Q9HC98 whole entry): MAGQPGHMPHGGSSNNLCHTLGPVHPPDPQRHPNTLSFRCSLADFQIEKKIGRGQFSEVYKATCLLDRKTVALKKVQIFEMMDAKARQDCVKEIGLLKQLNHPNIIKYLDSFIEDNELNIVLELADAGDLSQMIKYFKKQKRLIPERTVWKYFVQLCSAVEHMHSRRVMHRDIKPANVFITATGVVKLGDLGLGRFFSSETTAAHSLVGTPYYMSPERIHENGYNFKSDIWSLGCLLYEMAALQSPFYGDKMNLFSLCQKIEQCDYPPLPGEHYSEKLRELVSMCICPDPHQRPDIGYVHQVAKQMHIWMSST
# Chain of Serine/threonine-protein kinase Nek7 (Homo sapiens) (Q8TDX7 whole entry, looked up): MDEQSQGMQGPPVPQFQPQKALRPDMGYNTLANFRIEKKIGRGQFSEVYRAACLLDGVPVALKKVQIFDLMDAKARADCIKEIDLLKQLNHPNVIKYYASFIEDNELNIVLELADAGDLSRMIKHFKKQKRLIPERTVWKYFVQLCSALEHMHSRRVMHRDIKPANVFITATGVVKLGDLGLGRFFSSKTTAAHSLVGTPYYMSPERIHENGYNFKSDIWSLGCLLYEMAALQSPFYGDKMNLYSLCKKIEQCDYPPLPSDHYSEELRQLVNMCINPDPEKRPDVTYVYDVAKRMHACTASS
# Chain of Casein kinase II subunit alpha (Homo sapiens) (P68400 whole entry, looked up): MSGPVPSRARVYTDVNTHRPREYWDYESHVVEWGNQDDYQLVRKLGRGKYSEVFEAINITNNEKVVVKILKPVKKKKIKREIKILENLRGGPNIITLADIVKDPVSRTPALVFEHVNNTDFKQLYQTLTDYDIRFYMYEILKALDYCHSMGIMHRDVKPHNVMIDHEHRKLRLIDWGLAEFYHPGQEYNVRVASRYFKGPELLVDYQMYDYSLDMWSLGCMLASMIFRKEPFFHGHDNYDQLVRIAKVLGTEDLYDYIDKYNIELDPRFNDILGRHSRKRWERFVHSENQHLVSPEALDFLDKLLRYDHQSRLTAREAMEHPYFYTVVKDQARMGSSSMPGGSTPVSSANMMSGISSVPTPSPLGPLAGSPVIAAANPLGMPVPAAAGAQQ
# Chain of Sphingosine kinase 1 (Homo sapiens) (Q9NYA1 whole entry): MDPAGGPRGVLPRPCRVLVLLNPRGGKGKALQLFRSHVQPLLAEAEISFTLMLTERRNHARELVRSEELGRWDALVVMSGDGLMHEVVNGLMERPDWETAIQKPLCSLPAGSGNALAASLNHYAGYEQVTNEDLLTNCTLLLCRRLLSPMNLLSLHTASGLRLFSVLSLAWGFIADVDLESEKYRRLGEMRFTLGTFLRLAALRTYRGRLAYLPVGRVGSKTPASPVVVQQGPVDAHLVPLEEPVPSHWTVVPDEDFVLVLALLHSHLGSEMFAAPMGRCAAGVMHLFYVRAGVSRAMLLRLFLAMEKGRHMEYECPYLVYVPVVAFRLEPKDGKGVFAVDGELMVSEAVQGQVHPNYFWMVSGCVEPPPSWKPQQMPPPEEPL
compound,measurement,setting,value
CC1=C(C(=O)Nc2ccc3[nH]ncc3c2)C(c2ccc(Cl)c(Cl)c2)CC(=O)N1 (stereo not given),inhibition,[1],-3.67%
same,inhibition,[2],-0.3%
same,inhibition,[3],-1.45%
same,inhibition,[4],2.1%
same,inhibition,[5],3.35%
same,inhibition,[6],5.09%
same,inhibition,[7],2.52%
same,inhibition,[8],3.16%
same,inhibition,[9],0.15%
same,inhibition,[10],0.83%
same,inhibition,[11],-0.94%
same,inhibition,[12],0.09%
same,inhibition,[13],-0.51%
same,inhibition,[14],1.92%
same,inhibition,[15],1.44%
same,inhibition,[16],-0.99%
same,inhibition,[17],-2.51%
same,inhibition,[18],2.34%
same,inhibition,[19],3.79%
same,inhibition,[20],7.85%
